# Tau fluor counter – counter-screen for tau fibril formation inhibitors | tau K18 P301L Alexa594 fluorescence, heparin fibrillization | Potency, µM (top dose mostly 57.7 µM), without a hit: at the highest dose activity change, negative = decrease | 280,000 tested, 0.93% active | AID 1463; further: nearly all actives have a fitted effect of over 55% in size
#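 Human tau K18 P301L (15 uM unlabeled, 0.24 uM Alexa 594-labeled) in 100 mM sodium acetate pH 7 with 20 uM heparin, 6 hr at 37 C. ThT 30 uM added, 1 hr ambient; Alexa 594 FP and total fluorescence read at 555/632 nm.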
# TRb SRC2 PPI – TRbeta-SRC2 interaction inhibition; AID 1469; P10828; TRbeta-SRC2 peptide binding, fluorescence polarization; receptor liganded with 1 µM T3; Potency, µM (doses to about 106 µM), for the others: top-dose activity change, negative = inhibition, actives largely listed as inhibitors; 280,000 tested, 0.065% active;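 further: plate controls were bound peptide for no effect and peptide without receptor for full effect; nearly all actives have a fitted effect of over 50% in size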
# Target sequence (P10828 whole entry, looked up): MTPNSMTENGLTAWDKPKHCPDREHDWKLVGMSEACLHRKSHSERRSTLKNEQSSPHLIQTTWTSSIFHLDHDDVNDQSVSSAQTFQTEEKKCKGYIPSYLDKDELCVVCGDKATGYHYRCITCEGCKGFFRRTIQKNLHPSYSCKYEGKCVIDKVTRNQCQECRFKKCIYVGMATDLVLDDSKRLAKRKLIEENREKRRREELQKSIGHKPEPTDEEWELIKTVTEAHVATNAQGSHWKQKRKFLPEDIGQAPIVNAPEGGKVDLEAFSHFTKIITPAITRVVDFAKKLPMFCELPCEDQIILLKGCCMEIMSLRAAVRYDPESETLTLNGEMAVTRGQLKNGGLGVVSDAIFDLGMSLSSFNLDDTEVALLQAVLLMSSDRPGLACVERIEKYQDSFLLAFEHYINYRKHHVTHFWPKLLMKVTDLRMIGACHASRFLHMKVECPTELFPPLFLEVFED
#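 Human TRb LBD (0.6 uM) plus Texas Red-labeled SRC2 peptide (20 nM), 1uM T3, 5% DMSO, 5 hr at ambient temperature. Decreased polarization (555/632 nm) flags inhibition; data normalized to free and bound peptide controls.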
# Tau fibril ThT – inhibitors of human tau fibril formation, thioflavin T binding; AID 1460; recombinant tau K18 P301L (four-repeat tau fragment), heparin-induced fibrillization, ThT fluorescence; P10636; Potency, µM (doses to about 57.4 µM), for inactives: at the highest dose activity, negative = inhibition, most hits filed as inhibitors; 270,000 tested, 2.1% active; further: nearly all actives have a fitted effect of over 55% in size
# Target sequence (P10636 561-689 P618L limits assumed): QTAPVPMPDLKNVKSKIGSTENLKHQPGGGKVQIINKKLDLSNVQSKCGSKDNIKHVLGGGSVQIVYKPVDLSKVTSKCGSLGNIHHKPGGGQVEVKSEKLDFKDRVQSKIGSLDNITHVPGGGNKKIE
#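 Recombinant human tau K18 fragment […] carrying P301L, 15 uM unlabeled plus 0.24 uM Alexa 594-labeled, was fibrillized with 20 uM heparin in 100 mM sodium acetate pH 7 for 6 hr at 37 C; 30 uM ThT fluorescence read after 1 hr.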
# Tau FP inhib – tau fibrillization inhibition (FP); P10636; K18 P301L tau heparin fibrillization, Alexa594 FP, 6 h; Potency, µM (top dose mostly 57.7 µM), for the others: top-dose activity, negative = inhibition, hits mostly inhibitors; 280,000 tested, 0.39% active; AID 1468; further: nearly all actives have a fitted effect of over 55% in size
#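 Quantitative HTS format: compounds meet 15 uM recombinant K18 P301L tau and Alexa 594-tau tracer in 100 mM sodium acetate pH 7; 20 uM heparin triggers fibrillization at 37 C over 6 hr; FP gives the signal.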
# TexasRed fluor – alters Texas Red total fluorescence, flagging assay interference; TRb/SRC2 Texas Red total fluorescence interference; Potency, µM (highest dose often 106 µM), for inactives: top-dose fluorescence change, negative = quenching; 280,000 tested, 0.29% active; AID 1479; active means well fitted curve in either direction with a large enough effect; inconclusive means small, poorly fitted or top-dose-only effect
#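 Human TRb ligand-binding domain at 0.6 uM with 20 nM Texas Red SRC2 peptide in Tris buffer containing 1 uM T3 and 5% DMSO, incubated with compound 5 h at ambient temperature. Total fluorescence (555/632 nm) calculated as parallel + 2 × perpendicular.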
# Starred values were filed as active, the others as inactive; ? = inconclusive; . = no result given; [ ] = dose if it differs, or a comment. Most compounds without a hit are left out; they make up all but 3% or so of the library. Unless noted, the call rests on the fitted dose curve; in most records, active means well fitted curve in the direction sought with a large enough effect; inconclusive means small, poorly fitted or top-dose-only effect, or another doubt; inactive means no such curve, though single readings can be large; an effect the other way counts as inactive or inconclusive. Unless noted, on the % scale 0 is the no-effect control and ±100 the full control effect; potency means the concentration at half of the fitted maximal effect.
SMILES,Tau fluor counter,TRb SRC2 PPI,Tau fibril ThT,Tau FP inhib,TexasRed fluor
Cc1nc2nc(C)c(NS(=O)(=O)c3ccc(F)cc3)c(=O)n2[nH]1,6%,-3%,3%,7%,0%
COc1cc(O)c2c(=O)c(O)c(-c3ccc(O)c(O)c3)oc2c1,20µM*[quencher],8%,5µM*,-2%,50µM*[quencher]
CC1(C)CC(=O)C(C=Nc2ccc(O)c(N=CC3=C(O)CC(C)(C)CC3=O)c2)=C(O)C1,?,1%,4µM*,?,0%
CCCOC(=O)c1ccc(Oc2cn[nH]c2-c2ccc(OC)cc2O)cc1,11µM*[quencher],8%,?,?,0%
CCOC(=O)c1c(-c2ccccc2)csc1NC(=O)c1nc(SCC)ncc1Cl,-22%,-5%,-15%,-15%,3%
COC(=O)c1cc2oc3ccccc3c2n1CC(=O)Nc1ccc(N(C)C)cc1,?,11%,?,11%,-6%
O=c1[nH]c(-[n+]2ccccc2)c(/C=N/NC([S-])=Nc2ccccc2)s1,-23%,-2%,28µM*,?,-1%
CCCCC/C=C\C/C=C\CCCCCCCC(=O)OC,.,5%[201 µM],.,.,3%[201 µM]
CSC1=NSC2=NC(=O)/C(=C/c3coc4ccc(O)cc4c3=O)C(=N)N12,?,-3%,22µM*,-5%,-7%
CC(C)N(Cc1ccccc1)C(C)C (tested in a mixture with another compound),.,-1%,.,.,-3%
Cc1ccc2occ(CC(=O)Nc3ccc(S(=O)(=O)N4CCC(C)CC4)cc3)c2c1,?,4%,5%,8.9µM*,-17%
Cc1cc(C)n2nc(N)c(N=Nc3ccc4c(c3)OCO4)c2n1,8%,14%,7%,4%,-3%
CCC(=O)Oc1ccc(/C=C(\C#N)c2nc3ccccc3[nH]2)cc1OC,?,-13%,?,-5%,-24%
BrC(=C\c1ccccc1)/C=N/Nc1nc2ccccc2[nH]1,?,5%,25µM*,-9%,-1%
CC12C=C(/C=C/CCc3ccco3)C(C)(C1)[C@H](CCc1ccco1)CC2=O (some centres not stated),0%,-7%,1%,-3%,-1%
CC(=O)c1cccc(NC(=O)CSc2nc3ccccc3nc2Cc2ccc(F)cc2)c1,-26%,-5%,1%,?,-2%
COc1ccc(NC(=O)O/N=C2/CCCc3ccc(OC)cc32)cc1,?,5%,14µM*,?,-6%
Cc1ccc(C(=O)NC(C#N)=C(Cl)Cl)cc1,-10%,-1%,25µM*,?,1%
COCCNC(=O)C1(C)C=CCN1C(C)=O (configuration not stated),-6%,9%,-11%,1%,-1%
COc1cccc(CNS(=O)(=O)c2ccc3[nH]c4c(c3c2)CCCCC4)c1,13µM*[quencher],3%,-9%,?,-10%
COc1ccc2c(c1)-c1nc(N)sc1CC2,?,7%,32µM*,?,-1%
O=C(O)CCn1cnc2onc(-c3ccccc3Cl)c2c1=O,-1%,9%,-2%,?,-2%
CC1=C(C(=O)Nc2ccc(F)cc2)C(c2ccc(N(C)C)cc2)NC(=O)N1 (configuration not stated),-6%,10%,-3%,-2%,-1%
Cc1ccc2nc(-c3cccc(NC(=O)c4cccc5ccccc45)c3)oc2c1,-29%,9%,-5%,?,3%
CCOC(=O)c1ccc(N/N=C/c2cc(Br)cc([N+](=O)[O-])c2O)cc1,0.71µM*[quencher],2%,0.45µM*,-6%,-5%
SMILES,Tau fluor counter,TRb SRC2 PPI,Tau fibril ThT,Tau FP inhib,TexasRed fluor
COc1ccc(/C=N/Nc2nc(-c3cccc(S(=O)(=O)N4CCCC4)c3)cs2)cc1OC,?,5%,?,10%,-3%
Cc1ccccc1N1C(=O)C(Cl)=C(N2CCN(c3ccccc3)CC2)C1=O,?,4%,16µM*,?,-1%
O=C1/C(=C/c2ccco2)CCc2ccccc21,-14%,-9%,?,3%,0%
COc1ccc(OC)c(NC(=O)/C=C/c2ccccc2[N+](=O)[O-])c1,?,-6%,?,?,-8%
CCOC(=O)c1ccc(NC(=O)CCc2c(C)nc3c(c(C)nn3C)c2C)cc1,-22%,1%,?,-12%,0%
CCCSc1ncc(Cl)c(C(=O)N(Cc2ccc(N(C)C)cc2)C2CCS(=O)(=O)C2)n1 (configuration not stated),?,-13%[53 µM],?,-6%,4.5µM*[quencher]
O=c1cc(O)c2sc(Nc3ccc(F)cc3)nc2[nH]1,?,7%,28µM*,?,-7%
COC(=O)c1cc(Cl)ccc1NC(=O)CSc1ncc(S(=O)(=O)c2ccc(Br)cc2)c(=O)[nH]1,-17%,9%,32µM*,?,6%
Cc1ccc(-n2c(SCc3nc(-c4ccccc4C)no3)nnc2-c2ccncc2)cc1C,-21%,7%,?,2%,13%
COc1ccc(Nc2nc(N)c([N+](=O)[O-])c(N3CCOCC3)n2)cc1,?,-4%,?,10%,-4%
COc1ccc2[nH]c3c4c(ccc3c2c1)C(=O)C=CC4=O,2µM*[quencher],-7%,3.5µM*,11µM*,-14%
Cc1[nH]n(-c2ccc([N+](=O)[O-])cc2)c(=O)c1C=NCCc1c(C)[nH]c2ccccc12,22µM*[quencher],-13%,?,?,-70%
N#CC1=C(N)Oc2c(O)cc3ccccc3c2C1c1ccsc1 (configuration not stated),16µM*[quencher],5%,?,?,10%
Cc1ccc(C(=O)Nc2nnc(S(=O)(=O)N3CCN(c4ccc(F)cc4)CC3)s2)cc1,-17%,0%,2.5µM*,6%,-29%
O=C(NCCc1c[nH]c2ccccc12)OCCSS(=O)(=O)O,-15%,-26%,14µM*,?,-4%
CCOC(=O)c1cc(CC)sc1NC(=O)COc1ccc2c(C)cc(=O)oc2c1,9%,1%,-1%,1%,-1%
CCCCCCCCCCCC(CC1OC(=O)C1CCCCCC)OC(=O)C(CC(C)C)NC=O (configuration not stated),-26%,2%,?,-2%,-2%
CCN(CC)c1ccc2cc(/C(N)=N/NC(=O)c3cccs3)c(=O)oc2c1,-4%,0%,0.79µM*,-7%,-3%
Cc1ccc(/C=C/C(=O)c2ccccc(=O)c2O)cc1C,?,-7%,13µM*,-15%,-4%
O=C(Nc1nnc(S(=O)(=O)N2CCCCCC2)s1)c1ccc(Br)cc1,?,-1%,?,-4%,-15%
